Source: PubChem BioAssay (Tox21)
The source made the active and inactive calls. Calls follow the shape of the dose curve; as a rule, active = well fitted curve in the direction sought with a large enough effect in the repeat runs; inconclusive = weak or mixed curves; inactive = flat fitted curve, though single readings scatter.

Experiment: qHTS assay to test for compound auto fluorescence at 590 nm (red) in HEK293 cells (AID 720679)
Details: red autofluorescence 540/590 nm; series mostly up to 91.3 µM
Source text: National Center for Advancing Translational Sciences [NCATS]
NIH Chemical Genomics Center [NCGC]
U.S. Environmental Protection Agency [EPA]
National Institutes of Environmental Health Sciences [NIEHS]
National Toxicology Program [NTP]
U.S. Food and Drug Administration [FDA]
Compound auto fluorescence often interferes with screening of the compound library against various biological targets and signaling pathways. Some of these compounds may have fluorophoric properties. Such properties may interfere with the assay outputs resulting in false positives and/or negatives. To decrease such complications and ensure the compound activities are relevant in terms of biological response, the Tox21 10K compound library was screened for auto fluorescence.
From the fluorophores used as reporter signals in our screening assays, the auto fluorescence equivalencies of compounds against three fluorophores have been evaluated: Triamterene, Fluorescein and Rose Bengal sodium for blue, green and red fluorescence, respectively. The fluorescence intensities were measured using Excitation/Emission wavelengths at 405/460nm, 485/535nm and 540/590nm for blue, green and red labels, respectively. This assay includes the red fluorescence data.
Tox21 Assay Protocol Summary:
2,000 HEK293 cells in 5 uL of culture medium containing 10% dialyzed FBS per well were dispensed into black wall/clear bottom 1536-well plates using a Multidrop Combi Dispenser (Thermo Scientific). The assay plates were incubated for 4-5 hr at 37C to allow cell attachment to the well bottom, followed by the transfer of 23 nL compound or DMSO vehicle by a pintool work station (Kalypsys, San Diego, CA). After the assay plates were incubated overnight at 37C and 5% CO2, fluorescence intensities in the assay plates were measured by an Envision (PerkinElmer, Shelton, CT) plate reader using three labels for measuring blue, green and red fluorescence at […] 460, 535 and 590nm respectively.
% is scaled to controls: 0 for no effect and ±100 for the full control effect.

SMILES | outcome | fluorescence, % of fluorescent control
COC(C)(C)OC | inactive | 
C=C(C)C(=O)OCCC(F)(F)C(F)(F)C(F)(F)C(F)(F)C(F)(F)C(F)(F)F | inactive | 
c1ccc(CCCc2ccncc2)cc1 | inactive | 
CCCCCCCCCCCCCOS(=O)(=O)O | inactive | 
O=C1CC[C@@H](C(=O)O)N1 | inactive | 
CCCCCCOC(=O)CCCCC | inactive | 
Cc1cn([C@H]2C[C@H](F)[C@@H](CO)O2)c(=O)[nH]c1=O | inactive | 
CC1=CC[C@@H]2C[C@H]1C2(C)C |  | -0.712% [at 18.6 µM] (inactive)
CSCC[C@H](NC(=O)[C@H](Cc1c[nH]c2ccccc12)NC(=O)CCNC(=O)OC(C)(C)C)C(=O)N[C@@H](CC(=O)O)C(=O)N[C@@H](Cc1ccccc1)C(N)=O | inactive | 
COc1ccc(C)cc1 | inactive | 
COc1cc(OC)c2ccc(=O)oc2c1 | inactive | 
O=CNNC=O | inactive | 
COc1ccc(C(=O)NCc2ccc(OCCN(C)C)cc2)cc1OC | inactive | 
CCCCCCCCCCCC(=O)OCC(O)CO (stereo not given) | inactive | 
COC(=O)c1sccc1S(N)(=O)=O | inactive | 
O=C(O)/C=C/c1ccc(O)c(O)c1 | inactive | 
Cc1c(C2(c3cc(Br)c(O)c(Br)c3C)OS(=O)(=O)c3ccccc32)cc(Br)c(O)c1Br | inactive | 
CC(C)(C)C(O)/C=C/c1ccc2c(c1)OCO2 (stereo not given) | inactive | 
CCC(CO)(CO)[N+](=O)[O-] | inactive | 
O=C(O)CO | inactive | 

SMILES | outcome | fluorescence, % of fluorescent control
O=C1c2ccccc2C(=O)c2c(O)ccc(O)c21 | inactive | 
ClC1=C(Cl)C1(Cl)Cl | inactive | 
CC[C@@H](CO)NCCN[C@@H](CC)CO |  | -0.143% [at 18.6 µM] (inactive)
CCOC(=O)c1ccc(NC(=O)CN2CCCCC2)cc1 | inactive | 
C=C(C)c1ccccc1 | inactive | 
CC(C)c1ccc(C(=O)N=C(N)N)cc1S(C)(=O)=O | inactive | 
CCC(=O)OCc1ccc(OC)cc1 | inactive | 
CC(C)N=C=NC(C)C | inactive | 
C=CC(=O)O | inactive | 
CC(C)(C)C1(CCc2ccc(Cl)cc2)CO1 (stereo not given) | inactive | 
O=C(O)c1cccc(C[C@@H]2COc3ccc(OCc4nc5cc(F)ccc5s4)cc3[C@@H]2O)c1 | inactive | 
COc1ccc(/C=C/C(=O)c2ccc(OC)cc2OC)cc1 | inactive | 
Nc1cccc2c(N)cccc12 | inactive | 
CCCCCCCC(=O)OCCCCCC | inactive | 
O=C(NS(=O)(=O)/C=C/c1ccccc1)c1ccc(F)cc1Cl | inactive | 
Cc1cc(CCC(=O)OCCOCCOCCOC(=O)CCc2cc(C)c(O)c(C(C)(C)C)c2)cc(C(C)(C)C)c1O | inactive | 
CSSc1ccoc1C | inactive | 
CCC(C)(C)C(=O)O | inactive | 
COC(OC)OC | inactive | 
CS(=O)(=O)c1ccc([C@@H](C[C@H]2CCC(=O)C2)C(=O)Nc2cnccn2)cc1Cl | inactive | 
